NALP3 yeast inh = inhibitors of NALP3 inflammasome in yeast | Yeast reconstituted NLRP3/ASC/caspase-1, beta-gal luminescence, 24 h | 330,000 compounds, 0.39% hits | AID 2825 | inhibition, % at 10 µM;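 active = inhibition of 50% or more; inactive = inhibition below 50%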
NALP1 yeast inh = NALP1 inhibition. S. cerevisiae NALP1/ASC/caspase-1 growth, X-gal OD620, 72 h. inhibition, % at 10 µM. 280,000 compounds, 0.61% hits. AID 2071; in the data active = inhibition mostly above about 24%, no sharp cut-off; inactive = mostly below about 32%
tim23-1 inh = growth inhibitors of tim23-1 mutant yeast. S. cerevisiae tim23-1 growth, BacTiter-Glo luminescence, 24 h. inhibition, % at 20 µM. AID 463212. 330,000 compounds, 1.3% hits;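 active = growth inhibition of the mutant yeast at or above 50%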;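 also: temperature-sensitive mutant grown at 25 °C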
TIM10 inh = TIM10 yeast growth inhibition. S. cerevisiae TIM10 strain growth, BacTiter-Glo luminescence, 24 h. inhibition, % at 10 µM. 330,000 compounds, 1.4% hits;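 active = inhibition of 40% or more at the single tested concentration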;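 also: wild-type TIM10 isogenic control strain grown at permissive 25 °C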
tim10-1 inh = tim10-1 yeast growth inhibition. S. cerevisiae tim10-1 ts strain growth, BacTiter-Glo, 24 h. 330,000 compounds, 2.2% hits. inhibition, % at 20 µM;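 active = inhibition of at least 40%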;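 also: mutant grown at 25 °C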
SKKanGAS inh = SKKanGAS growth inhibition | S. pyogenes SKKanGAS, kanamycin growth, BacTiter-Glo, 6 h | inhibition, % at 7.5 µM | 300,000 compounds, 1.3% hits | AID 1662;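 active = mean replicate score, as percent of positive control median, at least 50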;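 also: strain carries kanamycin resistance gene driven by streptokinase promoter and grows in 40 µg/ml kanamycin; loss of luminescence reflects streptokinase promoter inhibition or plain growth inhibition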
tim10-1 conf = tim10-1 yeast growth inhibition, confirmed | shares compounds with tim10-1 inh | S. cerevisiae tim10-1 ts strain growth, BacTiter-Glo, 24 h | inhibition, % at 20 µM | 7,400 compounds, 56% hits;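 active = inhibition of yeast growth at or above a set limit in either of two repeat tests at 20 µM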;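 also: tim10-1 mutant grown at permissive 25 °C to find synthetic lethal compounds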
Of the large screens only hits and unclear results are named; the others gave an inactive call (follow-up assays come after a bar, where shown); ! = not active in a repeat. Sampled rows, rich in hits. Any-hit rate of the full collection: about 4.9%.

CCOC(=O)c1ccc2[nH]c3c(c2c1)CCCC3	tim10-1 inh 42 | tim10-1 conf 34
Nc1cc(=O)[nH]c(SCc2cccc3ccccc23)n1	none
CC(=O)c1ccc(OC(=O)Cc2cccc3ccccc23)cc1	tim10-1 inh 46 | tim10-1 conf 36
Nc1nc(-c2ccc3ccccc3c2)cs1	tim10-1 inh 43 | tim10-1 conf inactive
COc1ccccc1-c1nc(C(=O)NCC2CCCO2)cc2c1[nH]c1ccccc12 (stereo not given)	tim10-1 inh 43 | tim10-1 conf inactive
CCC(C)NC(=O)C1CCN(S(=O)(=O)c2cccs2)CC1 (stereo not given)	none
Cc1cc(N2CCCCC2)nc(SCC(=O)c2ccccc2)n1	tim10-1 inh 47 | tim10-1 conf 33
Cc1cccc(C(=O)OCC(=O)N2CCCCCC2)c1	none (no result: NALP1 yeast inh, SKKanGAS inh)
C/C(=C\C(=O)c1ccccc1)NNc1nc2ccccc2s1	tim10-1 inh 55.0 | tim10-1 conf 38.8
COc1cc(C2C3=C(CC(C)(C)CC3=O)OC3=C2C(=O)CC(C)(C)C3)cc([N+](=O)[O-])c1O	tim10-1 inh 41 | tim10-1 conf inactive
CC1(C)CC(=O)/C(=C(\O)c2ccccc2)C(=NCCc2ccccc2)C1	tim10-1 inh 45.0 | tim10-1 conf inactive
CC1CCN(S(=O)(=O)c2ccc3ccccc3c2)CC1	tim10-1 inh 44 | tim10-1 conf 31
CCN(C1CCCCC1)S(=O)(=O)c1cc(C)ccc1OC	tim10-1 inh 43 | tim10-1 conf inactive
Cc1oc(=O)c(NC(=O)c2ccc(Cl)cc2)cc1C(=O)c1ccccc1	tim10-1 inh 56 | tim10-1 conf 57
COc1cc(C(=O)NC(=S)Nc2ccc(Cc3ccncc3)cc2)cc(OC)c1OC	tim10-1 inh 47, SKKanGAS inh 51 | tim10-1 conf 35
O=[N+]([O-])c1cccnc1Sc1ccccc1Cl	none (no result: NALP1 yeast inh)
C=C(C)COc1ccc(-c2[nH]ncc2Oc2ccccc2OC)c(O)c1	tim10-1 inh 55 | tim10-1 conf 39
Cc1ccc(C(=O)N2CCN(c3cccc(Cl)c3)CC2)cc1C	tim10-1 inh 50 | tim10-1 conf inactive
N#Cc1ccc(N2Cc3ccccc3C2=NC(=O)c2cccs2)cc1	tim10-1 inh 51 | tim10-1 conf 39
CCOc1cc(-c2cc(-c3ccc(C)cc3)nc(N)c2C#N)ccc1O	tim10-1 inh 42 | tim10-1 conf inactive
CCCCCCC1(C)NC(=O)N(C(C)C(=O)Nc2ccc(N3CCOCC3)cc2)C1=O (stereo not given)	none (no result: NALP1 yeast inh, SKKanGAS inh)
CC1(c2ccc(Cl)cc2)NC(=O)N(CC(=O)N2CCc3ccccc32)C1=O (stereo not given)	none (no result: NALP1 yeast inh, SKKanGAS inh)
Cc1ccnc(NC(=O)c2cnc(Cl)c(Cl)c2)c1	none
CCOc1ccc(NC(=O)CSc2nnc(C3CC3)n2C2CC2)cc1	none (no result: NALP1 yeast inh, SKKanGAS inh)
COCCn1c(=NC(=O)c2cc(-c3cccs3)nc3ccccc23)sc2cc(S(N)(=O)=O)ccc21	none | tim10-1 conf 30
CN1CCN(c2ccc(C(CC(N)=O)NC(=O)Cc3cccc4ccccc34)cc2[N+](=O)[O-])CC1 (stereo not given)	none
COc1cc(N=c2ssnc2Cl)c(OC)cc1Cl	tim10-1 inh 41.7! | tim10-1 conf 50.8
COc1ccc(-n2ncc(S(=O)(=O)c3ccccc3)c2-c2ccc(Cl)cc2)cc1	tim10-1 inh 41 | tim10-1 conf inactive
Cc1nnc(N2C(=O)C(=O)/C(=C(\O)c3ccc4c(c3)CC(C)O4)C2c2ccccc2)s1 (stereo not given)	none
Cc1cccc(NC2=C/C(=N/S(=O)(=O)c3cccs3)c3ccccc3C2=O)c1	none (no result: NALP3 yeast inh, tim23-1 inh, TIM10 inh, tim10-1 inh, SKKanGAS inh)
COc1ccccc1C(=O)O/N=C(/c1ccncc1)c1ccc([N+](=O)[O-])cc1	tim10-1 inh 47.1 | tim10-1 conf inactive
O=[N+]([O-])c1ccc(O)c(NC(=S)Nc2ccccc2)c1	tim10-1 inh 48 | tim10-1 conf inactive
CCOc1ccc(-c2nc(S(=O)(=O)c3ccccc3)c(N3CCC(C(N)=O)CC3)o2)cc1	none
C=C(C)CSc1nc2sc3c(c2c(=O)n1-c1ccc(OC)cc1)CCN(C)C3	none
CN(C(=O)COC(=O)c1ccccc1OCc1ccc(F)cc1)C1CCS(=O)(=O)C1 (stereo not given)	none (no result: NALP1 yeast inh, SKKanGAS inh)
O=C(COc1ccccc1)Nc1nc(-c2ccncc2)cs1	none
COc1cccc(C(N)=O)c1	none (no result: NALP1 yeast inh)
CCCCCCCCCCCCN1[C@@H](CC(=O)O)c2cc(C(F)(F)F)ccc2S1(=O)=O	tim10-1 inh 63.7, SKKanGAS inh 88.6 (no result: NALP1 yeast inh) | tim10-1 conf inactive
CCCCc1ccc(NS(=O)(=O)c2cccs2)cc1	tim10-1 inh 41 | tim10-1 conf inactive
COc1cc(COC(=O)c2cnc(C)cn2)c(OC)cc1Br	none
COCCCNC(=S)N/N=C/c1cccc(OC)c1O	none
O=C(O)C1C2CCC(O2)C1C(=O)Nc1ccc(Br)cc1F (stereo not given)	none (no result: NALP3 yeast inh, NALP1 yeast inh, tim23-1 inh, TIM10 inh, tim10-1 inh)
COc1ccc(NC(=O)c2nc[nH]c2C(=O)N[C@@H](C)C(=O)OC(C)(C)C)cc1	none (no result: NALP1 yeast inh)
Cc1ccc(-n2ccnc(SCC(=O)NC3CCCCC3)c2=O)cc1F	tim10-1 inh 44 (no result: NALP1 yeast inh) | tim10-1 conf inactive
Cc1[nH]ccc(=O)c1OCc1c(Cl)cccc1Cl	none
CCn1nc(NC(C)=O)c2cc3cccc(C)c3nc21	none
CCn1c(=O)c(C(=O)NNC(=O)c2cccc(Cl)c2)c(O)c2ccccc21	tim10-1 inh 46, SKKanGAS inh 103 | tim10-1 conf 51
CC(C)(C)OC(=O)N1CCCC1C(=O)NCCc1ccccc1 (stereo not given)	none
CC1CCCC(NC(=O)CSc2nnc(-c3cccnc3)n2N)C1C (stereo not given)	none (no result: NALP1 yeast inh, SKKanGAS inh)
COC(=O)C1CCN(C(=O)c2ccc3nc(-c4cccc(OC)c4)oc3c2)CC1	tim10-1 inh 42 | tim10-1 conf inactive
CCOC(=O)C(Sc1cc(-c2ccccc2)nc2ncnn12)C(C)=O (stereo not given)	tim10-1 inh 41 (no result: NALP1 yeast inh) | tim10-1 conf 30
COC(=O)c1ccc(OC(=O)CS(=O)c2ccccc2[N+](=O)[O-])cc1 (stereo not given)	tim10-1 inh 55 | tim10-1 conf 36
Cn1ncc(Cl)c1C(=O)Nc1cccc(Cl)c1	tim10-1 inh 47 | tim10-1 conf inactive
CCOc1ccc(NC(=O)c2cc3cc4ccc(C)cc4nc3o2)cc1	none
Clc1ccc(-c2n[nH]c3c2CCC3)c(Cl)c1	tim10-1 inh 41, SKKanGAS inh 96 | tim10-1 conf inactive
O=[N+]([O-])c1nn(-c2ccc(Cl)cc2)n(O)c1=NCc1cccnc1	tim10-1 inh 42 | tim10-1 conf 30
O=C1c2ccccc2NC(c2c(Cl)cccc2Cl)N1Cc1ccccc1 (stereo not given)	tim10-1 inh 40 | tim10-1 conf inactive
NNC(=O)c1cc2ccccc2[nH]1	none
CC(=O)Nc1ccc(NC(=O)CCCCCN2C(=O)c3ccccc3C2=O)cc1	none
OCCN1CCN(C(c2cccs2)c2ccc3cccnc3c2O)CC1 (stereo not given)	none (no result: NALP3 yeast inh, tim23-1 inh, TIM10 inh, tim10-1 inh, SKKanGAS inh)
COc1ccc2c(c1)[C@H]1[C@H](CO2)[C@H](c2ccccc2)[C@]2(C)C(=O)N[C@@H](C)C(=O)N12	none (no result: NALP1 yeast inh, SKKanGAS inh)
CC(C)=C1C2CCC1C(C(=O)Nc1cc(C)cc(C)c1)C2C(=O)O (stereo not given)	none
Cc1ccccc1CSc1nnc(-c2cccs2)n1Cc1ccco1	none

Screening results deposited in PubChem by several laboratories.
